From PubChem BioAssay
Ba/F3 V617F tox: reduced viability of JAK2V617F-dependent Ba/F3 cells, primary screen, JAK2V617F inhibitor project, cell-based, Ba/F3 EpoR-JAK2V617F, luminescence. inhibition, % at 5.6 µM. ATP luminescence. 220,000 compounds, 1.1% hits. AID 1446, 2008;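 active means inhibition above the campaign mean plus 3 SD over all tested compounds, cut at about 24% in these data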;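 further: cytokine-independent growth of Ba/F3 cells driven by EpoR plus mutant JAK2; 0% = DMSO-treated cells and 100% = JAK inhibitor I control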
KLF5 inh: KLF5 expression inhibitors, primary screen, DLD-1 cells, luminescence | AID 1700, 2009 | DLD-1 KLF5 promoter-luciferase reporter | inhibition, % at 5 µM | 290,000 compounds, 0.23% hits;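 active means inhibition above a per-plate limit of that plate's mean compound inhibition plus 3 SD, cut at about 60% in these data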;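 further: 0% = DMSO wells and 100% = LY294002 at 200 µM; higher means less KLF5 promoter-driven luciferase light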
IEC-6 cytotox: cytotoxicity in IEC-6 intestinal epithelial cells, primary screen, cytotoxicity control for KLF5 inhibitor project, cell-based, luminescence. IEC-6 cytotoxicity, luminescence viability. inhibition, % at 5 µM. 290,000 compounds, 0.78% hits. AID 1825, 2009; in the data active means inhibition above about 22%;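 further: 0% = plate median of test compound wells and 100% = cytotoxic reference compound wells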
BaF3 tox: parental Ba/F3 cell viability inhibition, counter-screen for JAK2V617F inhibitor project, murine pro-B, CellTiter-Glo luminescence; 220,000 compounds, 1.1% hits; CellTiter-Glo ATP luminescence; inhibition, % at 5.6 µM;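 active means inhibition above a per-campaign cutoff, the mean inhibition of all tested compounds plus 3 SD, cut at about 27% in these data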;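 further: 0% = DMSO wells and 100% = JAK Inhibitor I control wells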
aSyn 5UTR inh: MLPCN primary screen, SNCA 5' untranslated region | 300,000 compounds, 0.82% hits | AID 1813, 2009 | alpha-synuclein 5'UTR reporter, inhibitor activity | inhibition, % (tested at 7.5 µM); in the data active means inhibition above about 60%;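 further: H4 neuroglioblastoma cells stably carrying SNCA 5'UTR luciferase fusion; 0% = DMSO wells and 100% = positive control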
APP 5UTR inh: inhibitors of APP translation via 5'UTR reporter, primary screen, APP 5'UTR luciferase, SH-SY5Y cells. SH-SY5Y APP 5'UTR-luciferase reporter, luminescence. inhibition, % at 2 µM. 190,000 compounds, 0.82% hits. AID 1285, 2008;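 active means inhibition above a set limit, derived from the sample mean plus 3 SD, cut at about 45% in these data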
BaF3 parental 2: parental Ba/F3 cell viability inhibition, counter-screen for JAK2V617F inhibitor project, murine pro-B, CellTiter-Glo luminescence | shares compounds with Ba/F3 V617F tox | cells kept alive by added IL-3 | inhibition, % at 5.6 µM | 580 compounds, 31% hits | AID 1520, 2009;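 active means cell growth inhibition above the hit limit set in the earlier mutant JAK2 cell screen, cut at about 27% in these data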;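 further: plate controls were DMSO-treated cells for no effect and JAK Inhibitor I control wells for full effect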
JAK2V617F confrm: viability loss in Ba/F3 EpoR-JAK2V617F cells, confirmation, JAK2V617F inhibitor project, cell-based, luminescence, triplicate. shares compounds with Ba/F3 V617F tox. CellTiter-Glo luminescence. inhibition, % at 5.6 µM. 580 compounds, 66% hits. AID 1521, 2009;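 active means mean inhibition above the hit cutoff derived in the earlier primary screen, cut at about 25% in these data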;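 further: 0% = DMSO-treated cells and 100% = JAK inhibitor I control wells; higher means lower luminescence from reduced cell ATP and viability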
The depositor's hits bear a star; / = no result given; ! = a repeat was not active. In the library only some 2.2% were active in any assay of this set; here they are far more common.

SMILES	Ba/F3 V617F tox	KLF5 inh	IEC-6 cytotox	BaF3 tox	aSyn 5UTR inh	APP 5UTR inh	others
CN(C)C(=O)Oc1ccc(OCc2nc3ccccc3[nH]2)cc1	24*	-92	14	23	38	-88	BaF3 parental 2=31*;JAK2V617F confrm=34*
Cn1ncnc2c(=O)n(C)c(=O)nc1-2	/	/	/	/	98*	/
C=CCn1c(O)c(C(C)=NCc2cccnc2)c(=O)[nH]c1=O	-3	-14	2	5	-1	7
CN(C)C(=S)SSC(=S)N(C)C	39*	22	102*	-3	-38	95*	BaF3 parental 2=0;JAK2V617F confrm=99*
COc1ccc(CNCCc2c[nH]c3ccccc23)c(OC)c1C	/	-15	14	/	48	/
CCOc1ccc(Cl)cc1CNCCc1ccccc1F	29*	-31	0	63*	-1	/
N#CC(C#N)=C(N)c1cccnc1	34*	-38	-8	16	9	-12	BaF3 parental 2=-4;JAK2V617F confrm=-2
COC(=O)C1=C(N)Oc2cc(C)oc(=O)c2C12C(=O)Nc1ccccc12 (stereo not drawn)	-6	-15	-1	-5	-15	9
CCOc1ccc(N2C(=O)/C(=C/c3ccco3)C(=O)NC2=S)cc1	/	-25	0	/	23	/
Nc1ccc2ccc3cccc[n+]3c2c1	/	-16	-4	/	2	/
O=C(Nc1nccs1)C(Cl)(Cl)Cl	2	-1	-2	5	0	5
Cn1nc(-c2ccc(OCC(=O)N3CCN(Cc4ccccc4)CC3)cc2)c2ccccc2c1=O	1	-46	5	39*!	1	-17
COc1ccc(CN2CCN(C(=O)Cc3ccccc3)CC2)cc1Br	/	-36	-5	/	9	/
COc1cc2c(cc1OC)-c1c(OC)c(OC)c(OC)c3ccnc(c13)C2=O	10	11	15	10	104*	26
c1ccc2c(CNC3CCCCCC3)c[nH]c2c1	27*	-3	0	7	/	20	BaF3 parental 2=-2;JAK2V617F confrm=38*
CC[C@@H]1C=CC=CC[C@H](C)[C@@H](O)[C@@H](C)C(=O)[C@H](C)[C@@H](O)[C@H](C)C(=O)[C@H](C)[C@@H](O)[C@H](C)C=CC(=O)O[C@H]2[C@@H](C)[C@@H](CC1)O[C@@]1(CC[C@@H](C)[C@@H](C[C@H](C)O)O1)[C@@H]2C	/	/	/	/	36	/
CC(C)N1CC=C(c2c[nH]c3ccccc23)CC1	87*	-3	-4	65*	0	3
COc1ccc2[nH]c(C)c(CCNCc3cc(OC)c(OC)c(OC)c3)c2c1	3	-12	4	7	-3	-2
CC1(C)OC(c2ccccc2)=C/C(=C/C=C2C(=O)NC(=S)NC2=O)O1	-2	1	-7	42*	16	-11
Fc1ccc(C(OCCN2CCN(CCCc3ccccc3)CC2)c2ccc(F)cc2)cc1	/	/	/	/	106*	/
O=c1c2ccccc2nc(CSc2ncnc3nc[nH]c23)n1-c1ccccc1	9	4	10	32*	20	-6
CC1(C)C(C(=O)N2CCN(C(=O)c3ccccc3)CC2)C1(C)C	/	10	0	/	-3	/
c1ccc2c(CN3CCCCCC3)c[nH]c2c1	62*	-27	1	26	-41	-20	BaF3 parental 2=11;JAK2V617F confrm=76*
COc1ccc2c(c1O)C13CCN(C)C(C2)C1CCC(=O)C3 (stereo not drawn)	/	/	/	/	-7	/
NC(Cc1nc2ccccc2[nH]1)c1ccc(Cl)cc1 (stereo not drawn)	-1	-133	6	-2	-167	/
O=C(Cn1cnc2ccccc2c1=O)NCC(=O)N1CCC2(CC1)OCCO2	0	-19	0	37*	-6	-5
CCOc1ccc(N2C(=O)/C(=C\c3cccs3)C(=O)NC2=S)cc1	63*	-18	-8	12	14	7	BaF3 parental 2=-5;JAK2V617F confrm=-5
C/C(=N\NP(=S)(c1ccccc1)c1ccccc1)c1ccc(O)cc1O	-1	-14	2	-2	-14	/
